Measured values reported in PubChem BioAssay AID800 (PCMD, 2007).
In all, about 220,000 compounds went through this assay and about 650 (0.3%) were called active. Cut-off read from the data, not from the text of the source: active = inhibition above about 40%; inactive = the rest. For the sample, actives were picked, then their nearest neighbours and some compounds at random.

Each compound was assayed against Coagulation factor XII (Homo sapiens) (UniProt P00748) (assay: human FXIIa protease inhibitors, primary screen, biochemical, 1536-well (AID 800;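 note: 0% = enzyme with no compound and 100% = blank without enzyme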)). Settings: purified FXIIa, Boc-QGR-AMC fluorogenic substrate, 2 h; at 5 µM; active compounds read high.
Sequence of Coagulation factor XII (Homo sapiens) (P00748 20-372 limits assumed): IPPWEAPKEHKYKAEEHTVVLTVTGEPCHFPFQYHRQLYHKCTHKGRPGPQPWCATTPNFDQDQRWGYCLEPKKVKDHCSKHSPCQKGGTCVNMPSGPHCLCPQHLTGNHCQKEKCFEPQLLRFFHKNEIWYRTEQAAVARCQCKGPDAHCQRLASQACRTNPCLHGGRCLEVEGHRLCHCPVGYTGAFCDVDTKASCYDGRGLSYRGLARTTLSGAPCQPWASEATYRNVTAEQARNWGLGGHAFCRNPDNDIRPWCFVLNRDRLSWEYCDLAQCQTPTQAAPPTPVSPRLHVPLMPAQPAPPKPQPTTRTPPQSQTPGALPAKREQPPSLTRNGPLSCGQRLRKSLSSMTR
Sequence of Coagulation factor XII (Homo sapiens) (P00748 373-615 limits assumed): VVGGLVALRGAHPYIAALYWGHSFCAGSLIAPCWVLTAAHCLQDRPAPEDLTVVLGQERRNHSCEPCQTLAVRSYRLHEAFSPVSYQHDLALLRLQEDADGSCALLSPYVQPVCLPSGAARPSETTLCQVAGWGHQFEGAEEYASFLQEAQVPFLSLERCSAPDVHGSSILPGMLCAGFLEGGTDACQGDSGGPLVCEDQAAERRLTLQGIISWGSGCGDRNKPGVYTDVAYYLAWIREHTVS

inhibition, active:
Cc1cccc(NC(=O)c2cc(N3C(=O)CCC3=O)ccc2Cl)n1 50.5%
CN(C)/C=C1\C=C(c2ccccc2)OC1=O 49.5%
CN(Cc1ccccn1)Cc1nc(-c2ccc(Cl)cc2)no1 103%
c1ccc(-n2cccc2)c(N2CCCCC2)c1 46.9%
COc1ccc(CCNC(=O)CCn2c(=O)c3ccccc3n(CC(=O)NCC3CCCO3)c2=O)cc1OC (configuration not stated) 40%
COC(=O)c1ccc(Oc2nc(NC(C)C)nc(SC)n2)cc1 44%
CC/C(=N\NC(=S)NC(C)C)c1ccc(OC(F)F)cc1 52.2%
O=C(CS(=O)(=O)c1cn(Cc2ccc(Cl)cc2)c2ccccc12)N1CCOCC1 45.4%

inhibition, inactive:
CC1Cc2ccccc2N1CC(=O)Nc1ccc(S(N)(=O)=O)cc1 (configuration not stated) 7.97%
O=C(CS(=O)(=O)c1cn(Cc2cccc(F)c2)c2ccccc12)N1CCCCC1 14.4%
CSCC[C@H](NC(=O)NC1CCCC1)C(=O)O 0.35%
CCCCCCNS(=O)(=O)c1ccccc1Br 9.21%
O=c1cc(CCl)nc2scc(-c3ccccc3)n12 6.87%
CC(C)c1nc(SCC(=O)NC(=O)NC(C)(C)C)n[nH]1 12.8%
O=C(Nc1nnc(Cc2ccc(Cl)cc2)s1)c1ccncc1 2.31%
Cc1ccc(-n2ncc3c2ncn2nc(-c4ccco4)nc32)c(C)c1 14.2%
CCc1ccc[n+](-c2nc([O-])sc2C=O)c1 9.94%
Cn1c(S(=O)(=O)O)nc2ccccc21 -0.32%
COC(=O)c1c(C)oc(C)c1S(=O)(=O)NCc1ccc(Cl)cc1 6.03%
CC(NC(=S)Nc1ccc(OC(F)F)cc1)c1ccc(F)cc1 (configuration not stated) 10.5%
Fc1ccc(-c2csc(-c3ccc(C4SCCS4)cc3)n2)cc1F 7.1%
Cc1ccc(Nc2c3c(nc4ccccc24)CCC3)cc1 9.63%
COP1(=O)C[C@@H](O)[C@@H](O)[C@@H](COCc2ccccc2)O1 (some centres not stated) 5.94%
CC(C)(C)C(=O)Nc1c(Br)c(C2CC2)nn1-c1ccccc1 6.88%
O=C(COC(=O)CCc1nc2ccccc2c(=O)[nH]1)Nc1ccc(N2CCOCC2)cc1 1.95%
C=CCn1c(=S)sc2c(=O)[nH]c(C)nc21 1.68%
COC(=O)CSc1ncnc2c1cnn2-c1ccc(C)cc1C 5.55%
COc1ccc(Nc2ncnc3sc(-c4ccccc4)cc23)c(OC)c1 4.94%
CSCC[C@H](NC(=O)CCCn1nnc2ccccc2c1=O)C(=O)O 4.87%
COCc1cc(=O)[nH]c(-c2ccc(C(F)(F)F)cc2)n1 8.57%
c1ccc(-c2cc(N3CCCCC3)c3ccccc3n2)cc1 16%
S=c1[nH]nc(-c2cc(-c3ccsc3)n[nH]2)n1-c1ccccc1 4.05%
COc1ccc2[nH]c(C(=O)Nc3ccccc3Cl)cc2c1 6.03%
CC1(C)CC(=O)C=C(Nc2ccccc2)C1 6.92%
CC1CC(C)(C)n2c(O)c(N=NC(N)=S)c3cccc1c32 (configuration not stated) 30.2%
C/C=C(/C)C(=O)O[C@@H]1c2cc3c(c4c2[C@@]2(CO4)C(=O)C(OC)=C(OC)C=C2C[C@@H](C)[C@H]1C)OCO3 12.9%
O=C(COc1ccc(Cl)cc1[N+](=O)[O-])N1CCCCC1 2.91%
O=c1[nH]c(CSc2ccccc2)nc2c1oc1ccccc12 7.45%
CCOc1cc(CN2CCN(C(=O)CC(C)C)CC2)ccc1OC -3.42%
CN(C)S(=O)(=O)c1ccc(NC(=O)COC(=O)Cn2[nH]c(=O)c3ccccc3c2=O)cc1 -3.32%
COC(=O)[C@H](Cc1ccccc1)NC(=O)Nc1ccc(OC)cc1 4.58%
O=C(CN1C(=O)CC(c2ccccc2)=Nc2ccccc21)NC1CCCCC1 12.2%
Cc1nc(C(=O)NCc2ccccc2)sc1C1(C)CC(c2cccnc2)=NO1 (configuration not stated) 6.55%
CCOC(=O)NNc1cc(C(F)(F)F)ccn1 9.46%
COCCN(C(=S)Nc1cccc(Cl)c1C)C(C)c1ccco1 (configuration not stated) 6.59%
Cc1ccc(/C=C/C(=O)O)cc1S(=O)(=O)N1CCC(Cc2ccccc2)CC1 6.76%
C=C(C)C(=O)O[C@H]1C/C(C)=C\C(=O)/C=C(\C)[C@H](O)[C@@H]2OC(=O)C(=C)[C@@H]21 8.34%
COc1cc(NC(=O)c2cncc(-c3ccc(C#N)cc3)c2)cc(C(=O)Nc2cccc(C(F)(F)F)c2)c1 3.5%
CCN(CC)C(=O)CC(c1ccc2c(c1)OCO2)c1c(OC)cc(OC)c2c(-c3ccccc3)cc(=O)oc12 (configuration not stated) -2.49%
COc1ccc(CCNC(=O)Cn2c(=O)n(CC3CCCO3)c(=O)c3ccccc32)cc1OC (configuration not stated) -8.44%
O=C(Nc1cccnc1Oc1ncnc2cc(Cl)ccc12)c1ccc(F)cc1 0.47%
O=C(O)C1CCN(C(=O)c2cc(F)cc3c2OCOC3)CC1 4.37%
Cc1nc(Cl)c(C#N)c2c1CCCC2 2.37%
Cc1nc(N)[nH]c(=O)c1Oc1cccc(C(F)(F)F)c1 3.61%
O=C(NNC(=S)NC1CC2CCC1C2)c1ccc(Cl)cc1 (configuration not stated) 7.4%
NC(=O)CC(NC(=O)Cc1cccc2ccccc12)c1ccc(NCc2cc(F)ccc2F)c([N+](=O)[O-])c1 (configuration not stated) 3.78%
CCOC(=O)c1c(N)sc2c1CCCC2=O 5.97%
Cc1cc(=O)[nH]c(S)c1C#N -0.28%
Cc1noc(C)c1C(=O)OCC(=O)N1CCN(S(=O)(=O)c2ccc3ccccc3c2)CC1 1.83%
CC(C)S(=O)(=O)c1csc(NC(=O)Nc2ccc(Cl)cc2)c1Cl 6.02%
C=C(C)C(=O)Nc1cccc(C2=NOC3(C2)C[C@H](C(N)=O)N(C(=O)C(c2ccccc2)c2ccccc2)C3)c1 (some centres not stated) 0.36%
Cc1ccccc1Nc1c(-c2ccccc2)nc2ncccn12 5.54%
O=C(NC1CC1)C1=C[C@H](c2c[nH]c3ccccc23)C[C@H](OCc2ccc(CO)cc2)O1 1.62%
Cc1c(C#N)c2ncn(CC#N)c(=O)c2n1-c1ccccc1 7.67%
O=C(NCc1cccnc1)c1cnc2ccccc2n1 8.13%
CCOC(=O)c1c(NC(=S)NC(=O)c2ccco2)sc2c1CCCC2 23.9%
O=C(Nc1ccc(N2CCN(C(=O)c3ccccc3)CC2)c(Cl)c1)c1ncn[nH]1 7.54%
C/C=N/N(c1ccccc1)c1ccccc1 4.81%
COc1ccc(SC[C@H](Cc2ccccc2)N2CCN(CCc3ccccc3)CCC2=O)cc1 9.1%
COc1ccc(OCC(=O)N2CCN(C(=O)c3cccs3)CC2)cc1 0.82%
CCOc1ccc(C2c3[nH]c4ccccc4c3CCN2Cc2cccn2-c2ncccn2)cc1 (configuration not stated) 4.53%
O=C(c1ccc(Cl)cc1)N1N=C(c2ccccn2)CC1(O)C(F)(F)F (configuration not stated) 8.52%
Cc1ccc(NNC(=O)c2cccs2)cc1Cl 8.48%
CCOC(=O)c1nnn2c1nc(N1CCN(c3ccccc3)CC1)c1ccccc12 5.24%
COC(C[C@@H](O)[C@H](C)[C@H](O)COCc1ccccc1)OC 4.52%
CC(=O)c1ccc(NC(=O)C2CC(=O)Nc3nc4ccccc4n32)cc1 (configuration not stated) 8.34%
CCOCCn1c(-c2ccccc2)nc2ccccc21 9.94%
CC(C)=CCC/C(C)=C/C(=O)O 4.62%
CCCc1ccc(C(=O)[C@@H]2[C@@H](C(C)=O)N3c4ccc(F)cc4C=C[C@@H]3[C@@]23C(=O)Nc2ccccc23)cc1 8.48%
O=[N+]([O-])c1cc([N+](=O)[O-])c2cccnc2c1O 3.18%
NS(=O)(=O)c1ccc(CCNC(=O)NC2CCCCC2)cc1 15%
O=C(Cc1ccccc1)Nc1c(Cl)ccc2nsnc12 2.05%
O=[N+]([O-])c1cc(Cl)cc(/C=N/NC(=S)Nc2cc(S(=O)(=O)N3CCOCC3)ccc2Cl)c1O 6.23%
COc1ccc2oc(N)c(C=O)c(=O)c2c1 8.71%
CCCCC1=CC2=CC(=O)C(C)(OC(=O)CC)C(=O)C2=CN1CCCOC(C)C (configuration not stated) 7.98%
COc1ccc(Cl)cc1S(=O)(=O)N1CCC(O)(c2ccc(Cl)cc2)CC1 3.43%
CSc1nc(C)nc(C2CC2)c1C#N 1.66%
Nc1ccccc1C(=O)NC1CCCCNC1=O (configuration not stated) 3.81%
COc1ccc2c(c1)c1ncn(Cc3ccccn3)c(=O)c1n2C -1.96%
O=c1c2ccccc2cnn1Cc1n[nH]c(=S)n1-c1ccccc1F 4.28%
Cc1cnc(NC(=O)c2ccccn2)s1 7.08%
CCCCN1Cc2c(nc3cc(-c4ccccc4)[nH]n3c2=O)C1=O -5.1%
COc1ccc(C2/C=C\CN(S(=O)(=O)c3cccs3)CC(=O)N2Cc2ccc(F)cc2)cc1 (configuration not stated) 9.45%
CC1=NNC(=O)C1CC(=O)N/N=C/c1ccncc1 (configuration not stated) 2.75%
O=[N+]([O-])c1ccc2nc(-c3ccccn3)[nH]c2c1 5.76%
Cc1ccc2c(c1)nnc1nnc(SCC(=O)O)n12 5.33%
CCOC(=O)CSc1nc(C)c(Oc2ccc(Cl)cc2Cl)c(=O)[nH]1 10.3%
